A short description of assay [1]: optical density shifts of acrAB sulA E. coli – strain DRC41, OD650, 48 h, E. coli filamentation inducer project, primary screen (AID 1152).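 Also: E. coli MC1000 strain DRC41 lacking acrAB efflux pump and sulA.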 To be noted: higher = more signal, called active from +8 up or from −8 down.
Assay [2] in a line: probe aLefty1 binding on compound microarray – biochemical, small-molecule microarray, 635/667 nm fluorescence, primary screen (AID 1153).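 Also: score merges spot fluorescence with signal-to-noise ratio from the scanned slide images.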 The note with it: higher = more signal.
The nature of assay [3]: plasmodial surface anion channel blockers, osmotic lysis – cell-based, P. falciparum Indochina, OD700, 1 h, primary screen (AID 1154). To be noted: P. falciparum Indochina infected RBC osmotic lysis, higher = more signal, called active from +8 up or from −8 down.
Assay [4] is described as follows: plasmodial surface anion channel blockers, osmotic lysis – cell-based, P. falciparum Indochina, OD700, 2 h, primary screen (AID 1155).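 Also: lysis reports solute entry through the parasite surface anion channel PSAC.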 To be noted: P. falciparum Indochina infected erythrocytes, higher = more signal, called active from +8 up or from −8 down.
Assay [5] can be described thus: changes in parasitized red cell lysis, either direction – P. falciparum Indochina, OD700, 3 h, PSAC antagonist project, primary screen (AID 1156). The note with it: P. falciparum-infected erythrocytes, osmotic lysis, higher = more signal, called active from +8 up or from −8 down.
Assay [6] in a line: plasmodial surface anion channel blockers, osmotic lysis – cell-based, P. falciparum Indochina, OD700, 18 h, primary screen (AID 1157). The note with it: P. falciparum Indochina infected erythrocytes, osmotic lysis OD700, 18 h; higher = more signal, called active from +8 up or from −8 down.
Assay [7] can be described thus: S6 kinase pathway phospho-S6 level changes – cell-based, A549, cytoblot, luminescence, serum-stimulated, primary screen (AID 1158).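 Also: serum-stimulated A549 lung adenocarcinoma cells; signal is phosphorylated S6 detected by cytoblot immunostaining with HRP secondary.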 The note with it: 5 h, higher = more signal.
The target of assay [8] is NADPH oxidase 2 (Homo sapiens) (UniProt P04839). The experiment in a line: compounds shifting NOX2 Amplex Red fluorescence – cell-based, HEK293-NOX2, PMA-stimulated, NOX inhibitor project, primary screen (AID 1159). Also: test concentration not given here. To be noted: 45 min, higher = more signal, called active from +8 up or from −8 down.
NADPH oxidase 2 (Homo sapiens), sequence (P04839 whole entry, looked up): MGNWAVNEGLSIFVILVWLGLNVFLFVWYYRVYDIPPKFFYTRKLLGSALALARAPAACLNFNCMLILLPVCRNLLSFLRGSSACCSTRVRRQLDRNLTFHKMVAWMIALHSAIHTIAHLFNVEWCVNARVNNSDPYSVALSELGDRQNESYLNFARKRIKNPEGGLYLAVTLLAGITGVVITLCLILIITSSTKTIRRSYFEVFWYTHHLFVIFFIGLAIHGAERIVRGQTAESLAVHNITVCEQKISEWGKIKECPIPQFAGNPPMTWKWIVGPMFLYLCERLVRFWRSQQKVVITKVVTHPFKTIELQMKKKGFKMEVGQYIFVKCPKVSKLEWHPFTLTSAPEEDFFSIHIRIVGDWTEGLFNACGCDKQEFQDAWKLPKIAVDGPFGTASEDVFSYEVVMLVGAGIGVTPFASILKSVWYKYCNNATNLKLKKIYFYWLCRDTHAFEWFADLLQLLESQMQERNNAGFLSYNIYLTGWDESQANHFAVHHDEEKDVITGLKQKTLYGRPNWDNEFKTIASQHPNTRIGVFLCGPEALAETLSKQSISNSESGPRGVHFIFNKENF
The target of assay [9] is NADPH oxidase 4 (Homo sapiens) (UniProt Q9NPH5). The experiment in a line: compounds shifting NOX4 Amplex Red fluorescence – cell-based, HEK293-NOX4, tetracycline-induced, NOX inhibitor project, primary screen (AID 1160). To be noted: HEK293-NOX4, Amplex Red H2O2 fluorescence, 45 min; higher = more signal, called active from +8 up or from −8 down.
NADPH oxidase 4 (Homo sapiens), sequence (Q9NPH5 whole entry, looked up): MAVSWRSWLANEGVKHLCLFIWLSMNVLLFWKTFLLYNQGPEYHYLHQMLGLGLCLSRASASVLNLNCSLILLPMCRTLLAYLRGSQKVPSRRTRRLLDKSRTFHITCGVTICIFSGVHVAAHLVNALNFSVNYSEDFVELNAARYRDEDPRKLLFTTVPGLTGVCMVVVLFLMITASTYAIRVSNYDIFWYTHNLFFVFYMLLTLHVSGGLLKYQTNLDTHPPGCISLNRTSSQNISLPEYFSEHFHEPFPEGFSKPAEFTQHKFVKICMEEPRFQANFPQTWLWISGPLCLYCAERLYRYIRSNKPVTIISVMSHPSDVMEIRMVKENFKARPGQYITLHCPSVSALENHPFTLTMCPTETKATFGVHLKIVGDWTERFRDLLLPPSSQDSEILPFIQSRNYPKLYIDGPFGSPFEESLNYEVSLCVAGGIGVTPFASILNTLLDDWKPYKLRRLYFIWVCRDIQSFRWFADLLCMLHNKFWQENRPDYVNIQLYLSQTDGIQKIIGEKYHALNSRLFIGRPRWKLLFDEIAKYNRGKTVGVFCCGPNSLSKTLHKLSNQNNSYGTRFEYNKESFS
Assay [10] deals with NADPH oxidase 5 (Homo sapiens) (UniProt Q96PH1). The experiment in a line: compounds shifting NOX5 Amplex Red fluorescence – cell-based, HEK293-NOX5, NOX inhibitor project, primary screen (AID 1161). To be noted: HEK293-NOX5, ionomycin, 45 min, higher = more signal.
NADPH oxidase 5 (Homo sapiens), sequence (Q96PH1 whole entry, looked up): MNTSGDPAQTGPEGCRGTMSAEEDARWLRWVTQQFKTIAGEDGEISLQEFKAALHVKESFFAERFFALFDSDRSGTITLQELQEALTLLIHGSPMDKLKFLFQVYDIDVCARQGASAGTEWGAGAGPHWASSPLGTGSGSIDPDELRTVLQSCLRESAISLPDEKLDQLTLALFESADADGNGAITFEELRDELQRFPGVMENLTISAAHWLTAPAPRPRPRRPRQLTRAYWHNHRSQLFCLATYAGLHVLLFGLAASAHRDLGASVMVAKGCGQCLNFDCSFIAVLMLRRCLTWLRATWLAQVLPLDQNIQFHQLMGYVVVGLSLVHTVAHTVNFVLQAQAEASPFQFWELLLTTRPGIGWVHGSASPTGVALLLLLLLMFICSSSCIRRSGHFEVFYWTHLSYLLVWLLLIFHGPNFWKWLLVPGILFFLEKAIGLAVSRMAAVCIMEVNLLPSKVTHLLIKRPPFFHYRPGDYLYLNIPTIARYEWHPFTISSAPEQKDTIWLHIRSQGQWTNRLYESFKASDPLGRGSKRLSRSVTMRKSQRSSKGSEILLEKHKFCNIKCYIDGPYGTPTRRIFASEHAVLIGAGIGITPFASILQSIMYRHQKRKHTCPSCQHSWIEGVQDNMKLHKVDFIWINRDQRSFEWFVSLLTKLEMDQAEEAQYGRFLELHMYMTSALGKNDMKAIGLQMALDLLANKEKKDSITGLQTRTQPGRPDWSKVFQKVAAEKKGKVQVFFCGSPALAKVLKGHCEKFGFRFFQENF
The nature of assay [11]: compound effects on lung adenocarcinoma cell viability – A549, calcein-AM fluorescence, 48 h, basal, profiling panel (AID 1162). Also: test concentration not given here. To be noted: higher = more signal.
A short description of assay [12]: compound effects on differentiated 3T3-L1 adipocyte viability – cell-based, 3T3-L1 adipocytes, calcein-AM fluorescence, 48 h, basal, profiling panel (AID 1163). Also: test concentration not given here. The note with it: 3T3-L1 adipocytes viability, higher = more signal.
A short description of assay [13]: compound effects on hepatocellular carcinoma cell viability – HepG2, calcein-AM fluorescence, 48 h, basal, profiling panel (AID 1164). Also: test concentration not given here. To be noted: higher = more signal.
Assay [14] can be described thus: compound effects on multiple myeloma cell viability – MM1S, calcein-AM fluorescence, 48 h, basal, profiling panel (AID 1165).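 Also: viability of MM1S multiple myeloma cells under basal unstimulated conditions; test concentration not given here.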 To be noted: higher = more signal.
Assay [15] in a line: calcein-AM signal in unstimulated myeloma cells – cell-based, calcein-AM fluorescence, 48 h, PK04 Diversity Set, profiling panel (AID 1166).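 Also: cells grown under basal conditions without added stimulus; test concentration not given here.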 The note with it: RPMI8226 myeloma viability, higher = more signal.
Assay [16] in a line: JC-1 mitochondrial signal, unstimulated HepG2 cells – cell-based, JC-1 fluorescence, 24 h, 100 nL compound, profiling panel (AID 1167). Also: test concentration not given here. To be noted: HepG2 mitochondrial potential, higher = more signal.
The nature of assay [17]: JC-1 mitochondrial signal, unstimulated adipocytes – cell-based, JC-1 fluorescence, 3T3-L1 adipocytes, 24 h, 100 nL compound, profiling panel (AID 1168). Also: test concentration not given here. The note with it: JC-1 mitochondrial fluorescence, higher = more signal, called active from +8 up or from −8 down.
Assay [18] can be described thus: JC-1 mitochondrial signal, unstimulated myeloma cells – cell-based, JC-1 fluorescence, RPMI8226, 24 h, 100 nL compound, profiling panel (AID 1169). Also: test concentration not given here. To be noted: JC-1 mitochondrial potential fluorescence, higher = more signal.
A short description of assay [19]: JC-1 mitochondrial signal, unstimulated MM1S myeloma – cell-based, JC-1 fluorescence, 24 h, 100 nL compound, profiling panel (AID 1170). Also: test concentration not given here. To be noted: MM1S mitochondrial potential, higher = more signal.
A short description of assay [20]: resazurin metabolic signal in A549 cells – cell-based, resazurin fluorescence, 24 h, PK04 Diversity Set, profiling panel (AID 1171). Also: test concentration not given here. The note with it: A549 viability, higher = more signal, called active from +8 up or from −8 down.

Active and inactive are the calls of the source.

For the compound `COC(=O)[C@@]1(Cc2ccc(OC)cc2)[C@H]2c3cc(C(=O)N4CCCC4)n(Cc4cc(C)n(C)n4)c3C[C@H]2CN1C(=O)c1ccccc1`, the z-score in assay [1] was -0.703 (inactive); in assay [3], 1.46 (inactive); in assay [4], 0.279 (inactive); in assay [5], 0.63 (inactive); in assay [6] it was 0.494 (inactive); in [7], -0.458. For the same compound, the z-score in [8] is 0.755 (inactive); in assay [9], -0.134 (inactive); in assay [10], -2.8; in assay [11] it was -0.0671; in assay [12] it was -0.471; in assay [13], 0.851. Further, the z-score in assay [14] was 0.559; in [15] it was 0.192; in assay [16], 3.05; in assay [17] it was 0.00691 (inactive); in [18] it was -0.475; in [19] it was -1.37. Further, the z-score in assay [20] was 0.0924 (inactive). This compound also came in with a composite z-score in [2] of 0.947.

Turning to `CC1(C)C(=O)C(c2ccccc2)=C2CN3C(=O)N(CCc4ccccc4)C(=O)C3(Cc3ccc(C(F)(F)F)cc3)C=C21` (stereo not given), the z-score in assay [1] is -2.21 (inactive); in assay [3] it was 0.582 (inactive); in assay [4], 0.316 (inactive); in assay [5], 0.482 (inactive); in [6], 0.668 (inactive); in assay [7], 0.0875. Further, the z-score in assay [8] was -0.462 (inactive); in [9], -1.68 (inactive); in assay [10] it was -0.494; in assay [11] it was -0.902; in assay [12], -0.586; in assay [13] it was 0.409. The z-score is -1.49 in assay [14]; -1.75 in assay [15]; -2.08 in assay [16]; -2 (inactive) in assay [17]; -0.00804 in assay [18]; -0.421 in assay [19]. In assay [20], the z-score was 0.43 (inactive). This compound registered a composite z-score in [2] of 0.349.

Regarding `C=C(/C(=C/C[C@H](OC(=O)c1ccncc1)c1ccccc1OCCO)c1cnc2ccccc2c1)C(C)C`, the z-score in assay [1] is -0.227 (inactive); in assay [3] it was 11.1 (active); in assay [4] it was 1.86 (inactive); in assay [5] it was 1.41 (inactive); in assay [6] it was 0.553 (inactive); in [7] it was 0.125. For the same compound, the z-score in assay [8] is -1.71 (inactive); in [9], -0.391 (inactive); in [10] it was -0.914; in [11], 0.0894; in [12], -0.253; in assay [13], -0.444. For the same compound, the z-score is -1.26 in assay [14]; -0.906 in [15]; 0.96 in assay [16]; -0.482 (inactive) in assay [17]; -0.331 in assay [18]; -0.174 in assay [19]. The z-score in [20] was 1.35 (inactive). In addition, the composite z-score in assay [2] came to 0.313.

In the case of `CCOC(=O)C1=C[C@@H](C(C)(C)C)N(S(=O)(=O)c2ccc(C)cc2)[C@H]1c1cccc(Cl)c1`, the z-score in assay [1] was -1.11 (inactive); in [3], 1.26 (inactive); in assay [4], 1.03 (inactive); in assay [5], 0.223 (inactive); in assay [6], 0.39 (inactive); in assay [7], -0.98. For the same compound, the z-score in [8] is -0.789 (inactive); in assay [9], -0.842 (inactive); in [10], 0.196; in [11] it was -2.79; in [12] it was -0.192; in assay [13] it was -2.64. Moreover, the z-score was -2.77 in [14]; -4.21 in assay [15]; 5.38 in [16]; 0.318 (inactive) in assay [17]; -1.14 in assay [18]; -2.3 in assay [19]. In [20], the z-score was -1.12 (inactive). In assay [2], this compound gave a composite z-score of 0.522.

`O=C1[C@@H]2[C@@H](CC(COc3ccccc3)=C3[C@@H](CCc4ccccc4)OB(O)C[C@@H]32)C(=O)N1Cc1ccccc1`: the z-score in assay [1] was -1.45 (inactive); in assay [3], 11.2 (active); in assay [4], 2.04 (inactive); in assay [5], -0.791 (inactive); in assay [6], 0.82 (inactive); in assay [7] it was 0.17. For the same compound, the z-score is -0.0449 (inactive) in [8]; -0.128 (inactive) in assay [9]; -0.199 in assay [10]; -0.607 in assay [11]; -0.141 in [12]; -0.752 in [13]. The z-score is -3.22 in assay [14]; -4.09 in assay [15]; -0.851 in [16]; 0.453 (inactive) in [17]; -1.07 in assay [18]; 0.253 in assay [19]. In addition, the z-score in assay [20] was -0.0787 (inactive). The composite z-score in [2] was 0.0089.
